Sfp PPTase inh = blocks B. subtilis Sfp PPTase activity. Q9F4F7. Biochemical Sfp PPTase activity, qHTS. Potency, µM, for the others: largest response in the series, negative = inhibition, actives largely listed as inhibitors. 310,000 compounds, 3.5% hits. AID 1490;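 note: the enzyme is Sfp with the accession as filed and its product quenches rhodamine fluorescence; 0% = enzyme reaction without inhibitor and -100% = no enzyme wells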
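Buffer: 50 mM Hepes-Na pH 7.6, 10 mM MgCl2, 0.01% Nonidet P-40, 0.01% BSA. Enzyme 15 nM, pre-exposed to compound 15 min; substrates then added and fluorescence change tracked over 30 min.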
G9a block = G9a (human) methyltransferase inhibition. Q96KQ7. G9a H3K9 monomethylation, AlphaScreen, 2 h. Potency, µM (series often up to 102 µM), for inactives: at the highest dose activity, negative = inhibition, usual class: inhibitors. 350,000 compounds, 8.8% hits. AID 504332; note: % is set by controls: 0 for no effect and ±100 for the full control effect; nearly all actives have a fitted effect of over 75% in size
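Compounds were preincubated with 20 nM G9a for 15 min, after which biotinylated H3K9 peptide (500 nM) and SAM (20 uM) started a 2 h room-temperature reaction. Monomethylated product was quantified by antibody-based AlphaScreen chemiluminescence.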
JMJD2A Tudor = JMJD2A Tudor domain (human) inhibition; O75164; AlphaScreen JMJD2A-Tudor / H3K4me3 peptide binding; Potency, µM (series often up to 114 µM), for inactives: at the top dose activity change, negative = inhibition, most hits filed as inhibitors; 390,000 compounds, 4.4% hits; AID 504339; note: % is set by controls: 0 for no effect and ±100 for the full control effect; nearly all actives have a fitted effect of over 50% in size
HP1b chromo inh = HP1-beta chromodomain-methylated histone interaction inhibition; AlphaScreen HP1-beta / biotin-H3K9me3 peptide binding; Potency, µM (top dose mostly 114 µM), without a hit: at the highest dose activity change, negative = inhibition, most hits filed as inhibitors; 390,000 compounds, 0.56% hits; AID 540317; note: nearly all actives have a fitted effect of over 70% in size
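AlphaScreen: HP1-beta (50 nM) preformed 30 min with biotin-H3(1-18)K9me3 peptide (50 nM) in PBS pH 7.4, 0.01% Tween-20. Compound added for 30 min at RT, then streptavidin donor/nickel chelate acceptor beads (10 ug/mL) for 30 min.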
ALOX12 inh = inhibitors of human 12S-lipoxygenase ALOX12. P18054. AID 1671190. Potency, µM (top dose mostly 108 µM), inactives show at the highest dose activity change, negative = inhibition, usual class: inhibitors. purified 12hLO, xylenol orange hydroperoxide absorbance. 580,000 compounds, 1.1% hits; note: % is set by controls: 0 for no effect and ±100 for the full control effect
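Purified human 12hLO at 150 nM in 25 mM Hepes, 0.01% Triton X-100, pH 7.0, preincubated 15 min at room temperature with compound. Reaction started with 40 uM arachidonic acid, 30 min at room temperature. Hydroperoxide measured by Fe-xylenol orange, 573/405 nm absorbance ratio.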
BAZ2B block = BAZ2B (human) inhibition; Q9UIF8; Potency, µM (doses to about 114 µM), without a hit: at the highest dose activity change, negative = inhibition, usual class: inhibitors; AID 504333; AlphaScreen BAZ2B-H3K14Ac peptide displacement; 360,000 compounds, 4.4% hits; note: % is set by controls: 0 for no effect and ±100 for the full control effect; nearly all actives have a fitted effect of over 60% in size
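Protein-peptide AlphaScreen: BAZ2B 50 nM, b-H3K14Ac 50 nM, 1x PBS pH 7.4 + 0.01% Tween-20. Preincubation 30 min RT; cpd 30 min RT (top 110 uM); beads 20 min RT, light-protected.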
Active calls of the source: *; i = inactive; ? = inconclusive; · = not tested or not shown; ! = a repeat was not active; [ ] = another dose, or the depositor's remark. Shown are actives, neighbours in structure and some others; about 8.7% of the full set was active somewhere. Calls come from the whole dose curve; as a rule, active = well fitted curve in the direction sought with a large enough effect; inconclusive = small, poorly fitted or top-dose-only effect, or another doubt; inactive = no such curve, though single readings can be large; an effect the other way counts as inactive or inconclusive. Potency is the fitted concentration of half-maximal effect.

SMILES	Sfp PPTase inh	G9a block	JMJD2A Tudor	HP1b chromo inh	ALOX12 inh	BAZ2B block
COc1ccc2nc(SCC(=O)Nc3cc(OC)c(OC)cc3C(=O)O)c(C)cc2c1	79.4µM*	56.2µM*	?	19.6%	-2.5%	-30.8%
O=C(N1CCN(Cc2ccccc2)CC(O)C1)C1(c2ccccc2F)CC1 (centres undefined)	·	·	·	·	19.1%	·
Cc1ccc(C(=O)N2CCC([C@@H]3CNC[C@H]3CO)CC2)cc1F	·	·	·	·	45.3%	·
Cc1cc2c(cc1C)C(c1cc3c(cc1Br)OCO3)CC(=O)N2 (centres undefined)	·	·	·	·	-65.9%	·
CC(C)c1ccc(NC(=O)c2ccc(Br)o2)cc1	14.5%	-16.7%[59 µM]	-0.8%[11.4 µM]	2.1%	0.0%	6.3%
O=C(CCS(=O)(=O)Cc1ccccc1)Nc1nncs1	11.6%	44.7µM*	-1.4%	9.7%	-8.3%	3.3%
Cc1ccc(C)c(N=Cc2ccc(N(C)C)cc2)c1	·	·	·	·	5.4%	·
CC(=O)C1=C(O)C(=O)N(c2ccc(S(N)(=O)=O)cc2)C1c1cccc([N+](=O)[O-])c1 (centres undefined)	-4.3%	50.1µM*	-16.2%[11.4 µM]	20.2%	-7.7%	-25.9%
NC(C(=O)O)[C@H](O)C(=O)O (some centres undefined)	56.2µM*	5.8%[59 µM]	·	·	0.8%	·
CCOc1ccccc1C(=O)N1CCC(Oc2nccnc2N(C)C)C1 (centres undefined)	·	·	·	·	53.2%	·
CC1CC(C)CN(C(=O)c2cccc3c2-c2ccccc2C3=O)C1 (centres undefined)	-16.2%	?	-19.3%	22.4%	-25.1%	-21.7%
CC(C)COc1ccc(C(=O)N(Cc2ccc(N(C)C)cc2)Cc2ccco2)cc1	·	15.8µM*	14.1µM*	-15.0%	0.0%	12.6µM*
Cc1ccc(-c2ccc(SCC(=O)c3ccccc3)nn2)cc1	-10.7%	35.5µM*	13.5%	18.7%	9.7%	-1.4%
Cc1ccc(NC(=O)c2cc(-c3ccco3)nc3ccccc23)cc1S(=O)(=O)N1CCOCC1	-9.8%	?	-33.1%	-18.6%	-9.1%	?
O=C(c1ccc(C(F)(F)F)cc1)N1CCN(C/C=C/c2ccccc2)CC1	·	·	·	·	9.4%	·
COc1ccc(C(=O)NNC(=O)CNC(=O)C2CCCCC2)cc1	18.6%	9.9%	-4.3%	43.8%	2.6%	1.5%
Nc1nc(-c2cccs2)cs1	-11.5%	79.4µM*	-24.4%	11.1%	·	-37.9%
CC1CCCN(CCCOc2ccc(Br)cc2Cl)C1 (centres undefined)	-20.6%	20µM*	1.12µM*	?	1.12µM*	?
CC1CCN(C(=O)COC(=O)c2cc([N+](=O)[O-])ccc2N2CCOCC2)CC1	·	-5.8%[0.501 µM]	-5.5%	9.3%	-8.9%	8.6%
O=C(Oc1c(CN2CCOCC2)cc(Cl)c2cccnc12)c1ccccc1F	13.2%	-46.5%	25.1µM*	2.5%	-2.1%	3.55µM*
CCN(CC)S(=O)(=O)c1cc(NC(=O)c2ccc3c(c2)NC(=O)C(C)S3)ccc1C (centres undefined)	·	1µM*	-30.1%	?	?	-2.2%
COc1ccc2[nH]c(C(=O)N3CCCN(Cc4ccc(F)cc4)CC3)cc2c1	20.7%	50.1µM*	?	-28.6%	0.0%	-32.3%
O=C(COc1cccc2cccnc12)N/N=C/c1ccc(O)cc1	8.8%	-5.1%	-19.6%	-14.3%	i	-16.9%
Cc1nn(-c2ccccc2)c(C)c1CN(C)C(=O)CNC(=O)c1ccc(Cl)cc1	·	·	·	·	-10.4%	·
NS(=O)(=O)c1ccc(N/N=C2/CCCCC2C2CCCCC2)c([N+](=O)[O-])c1 (centres undefined)	7.9%	?	28.2µM*	31.6µM*	-16.4%	10µM*
COc1cc(CCC(=O)Nc2nnc(-c3cccnc3)s2)cc(OC)c1OC	-23.3%	39.8µM*	-20.0%	-9.8%	-11.2%	-5.3%
O=[N+]([O-])c1cc(Cl)cc(C2=NCCN2)c1	2.8%	35.5µM*	-17.9%	2.0%	0.0%	3.9%

High-throughput results: PubChem BioAssay, National Center for Advancing Translational Sciences (NCATS)
